Assay results reported in PubChem BioAssay (NCI).
“And” between values parts separate entries of the source, which are not always exact repeats. Identical values can stand only once. Compounds without any hit were thinned out: in the full panel of roughly 83,000, 20% have a hit.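 The endpoint reported here, percent growth, reads 100 for growth as untreated, 0 for no net growth and -100 for all cells dead.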 Unmarked numbers belong to inactive results. The source made the active and inactive calls. Rule for the calls: active = growth percent below 10; inactive = the rest.

Tested on: MDA-MB-468 breast
Assay: NCI-60 one-dose screen, 48 h (100 = growth as untreated, 0 = no growth, -100 = all killed)
Settings: 10 µM unless noted

Row | SMILES | growth
1 | COC1=CC(=O)c2nc(Cl)ccc2C1=O | -51% (active)
2 | C[C@]12CC[C@H]3[C@@H](CC=C4C[C@@H](O)CC[C@@]43C)[C@@H]1CC[C@@H]2[C@](C)(O)CCc1cccnc1 | 25.3%
3 | Clc1ccc(Oc2ccc(Nc3ncnc4onc(-c5ccccc5)c34)cc2)c(Cl)c1 | 95.1%
4 | C[C@@H]1C[C@H]2C(=O)O[C@@H](C)[C@H](NC(=O)[C@H](Cc3cc(F)cc(F)c3)NC(=O)Nc3ccc(Cl)cc3F)C(=O)N3C[C@H](O)C[C@H]3C(=O)N3CCN(C)C[C@H]3C(=O)N[C@@H](C)C(=O)N2C1 | 11.5%
5 | CCOC(=O)c1sc(NC(=O)COc2ccc(/C=C3\Cc4ccc(Cl)cc4C3=O)cc2)nc1C | 115%
6 | COc1ccc(/C=C2\Oc3cc(OCCCCCN4CCCCC4)ccc3C2=O)cc1OC | 57.6%
7 | CC[C@H](C)C(=O)O[C@H]1CCC=C2C=C[C@H](C)C(CCC3C[C@@H](O)CC(=O)O3)[C@H]21 (some centres undefined) | 75.4%
8 | C=C(C)[C@@H]1CC[C@]2(CO)CC[C@]3(C)[C@H](CC[C@@H]4[C@@]5(C)C=C(C#N)C(=O)C(C)(C)[C@@H]5CC[C@]43C)[C@@H]12 | 8.08% (active)
9 | CN(C)CCCn1c(=O)c2cc([N+](=O)[O-])ccc2c2cnc3[nH]ccc3c21 | 81.3%
10 | CC(=O)N1CCN(c2ccc(OCC3CO[C@](Cn4ccnc4)(c4ccc(Cl)cc4Cl)O3)cc2)CC1 (some centres undefined) | 26.5%
11 | CCN1C(=O)C2(Nc3ccccc3S2)c2cc(C)ccc21 (centres undefined) | 98.6%
12 | CCCCNC(=O)Oc1ccc(/C(=C(\C)c2ccc(OC)cc2)c2ccc(OCCN3CCCCC3)cc2)cc1 | 64.4%
13 | Cc1ccc(C(=Nc2ccccc2)N=P(c2ccccc2)(c2ccccc2)c2ccccc2)cc1 | -83% (active)
14 | O=C1N=C(c2c(-c3[nH]c(=O)c4ccc(Br)cc4c3O)c(O)c3ccccc3c2O)C(=O)c2cc(Br)ccc21 | -11.5% (active)
15 | CS(=O)(=O)c1ccc(-c2nc3ccccn3c2/C=N/Nc2nc(-c3ccc(Br)cc3)cs2)cc1 | 102%
16 | CN1CCN(c2ccc(-c3ccc4ncc(C#N)c(Nc5ccc(F)c(Cl)c5)c4c3)cc2)CC1 | 1.52% (active)
17 | O=c1[nH]nc(-c2ccc(Br)cc2)c2sc(NC(=S)Nc3ccc(Cl)cc3)nc12 | 110%
18 | COc1ccc(/C(=C2\O[C@@H]([C@H]3COC(C)(C)O3)[C@H]3OC(C)(C)O[C@@H]23)c2cc(OC)c(OC)c(OC)c2)cc1O | 96.4%
19 | CC(C)C(C(=O)NCCN1CCOCC1)N1C(=O)/C(=C/c2ccc(Br)cc2)SC1=S (centres undefined) | 99.2%
20 | O=S(=O)(Cc1ccccc1)c1nc2ccccc2s1 | 76.8%
21 | O=C(Nc1ccc([N+](=O)[O-])cc1Cl)c1cc(Cl)ccc1O | -21.5% (active) and -24.3% (active)
22 | COc1cc2c(=O)n(CCCn3ccnc3)c3c4cc5c(cc4ccc3c2cc1OC)OCO5 | -37.3% (active)
23 | COc1cc(/C=C/C(=O)c2ccc(F)cc2)ccc1Oc1nc(NCCO)nc(N2CCOCC2)n1 | 77.2%
24 | CC(C)c1ccc(C(C)C(=O)N(CC2=C(C(C)c3ccccn3)c3ccccc3C2)C(C)C)cc1 (centres undefined) | 24.9%
25 | CC(C)=C1CCC(C)C/C1=N\N=C(N)N (centres undefined) | 101%

Row | SMILES | growth
26 | O=S(Cc1ccccc1)/C(=C/NC(=S)Nc1cc(Cl)ccc1Cl)c1ccccc1 (centres undefined) | 106%
27 | CCOP(=O)(OCC)OC[C@]12CCC(C)(C)C[C@H]1C1=CC[C@@H]3[C@@]4(C)CC[C@H](OP(=O)(OCC)OCC)C(C)(C)[C@@H]4CC[C@@]3(C)[C@]1(C)CC2 | 40.9%
28 | Cc1[nH]n(C(=O)c2ccncc2)c(=O)c1N=Nc1ccc(S(=O)(=O)Nc2ccncn2)cc1 | 103%
29 | O=C(NCCCNc1cc(-c2cn(-c3ccccc3)nc2-c2cccc(O)c2)ccn1)Nc1cc(C(F)(F)F)cc(C(F)(F)F)c1 | 70.4%
30 | COc1cc(/C=C/C(=O)c2c(C)nc3ccccc3c2/C=C/c2ccc(C)cc2)cc(OC)c1OC | 18.9%
31 | O=C(O)c1ccc(-n2cc(/C=N/Nc3ccc(Cl)cc3Cl)c(-c3ccccc3)n2)cc1 | 79.7%
32 | CCSc1ccc([C@@H]2[C@@H](O)C(=O)N2c2cc(OC)c(OC)c(OC)c2)cc1 | 40.2%
33 | CN1CCOCCN(C)Cc2ccc3ccc(cc3c2)CN(C)CCOCCN(C)Cc2ccc3ccc(cc3c2)C1 | 52.9%
34 | N/C(=N\O)c1cn(C2OC(CO)C(O)C2O)c2ncnc(N)c12 (centres undefined) | -23.4% (active)
35 | COc1ccccc1C(=O)O/N=C(\N)Cc1cccc2ccccc12 | 61.6%
36 | Cc1nc(-c2cc3ccccc3oc2=O)ccc1C(=O)/C=C/c1ccccn1 | 60.5%
37 | COc1ccc(/C(C#N)=C2C=C/C(=N/O)c3ccccc3\2)cc1 | 37.1%
38 | O=C(Nc1cccnc1Nc1ccc(Cl)cc1)c1cn(Cc2ccc(F)cc2)nn1 | 99.5%
39 | O=C(Nc1cccnc1Nc1ccccc1)c1cn(Cc2cccc(Oc3ccccc3)c2)nn1 | 69.9%
40 | O=C(CCc1nnc(SCc2ccccc2)s1)c1nc2ccccc2[nH]1 | 103%
41 | C#CCOc1ccc2ncnc(Nc3cccc(CNC(=O)CCl)c3)c2c1 | -3.41% [8.25 µM] (active)
42 | CCCCCCCC/C=C\CCCCCCCCOc1ccccc1CC(=O)NCC[N+](C)(C)C | 68.9%
43 | CC(N)C(=O)NNc1n[nH]c(=S)n1N (centres undefined) | 82%
44 | CCCCCCCCCCCCCCCCCC1OCC(COC(=O)O[C@]2(CC)C(=O)OCc3c2cc2n(c3=O)Cc3cc4ccccc4nc3-2)O1 (some centres undefined) | 69.9%
45 | CC(C)(C)n1cc(-c2ccnc(NCCCNS(=O)(=O)c3ccc(Br)cc3)c2)c(-c2cccc(O)c2)n1 | 3.51% (active)
46 | O=C(/C=C1\C(=O)N(Cc2ccc([N+](=O)[O-])cc2)c2ccccc21)c1ccc(OCCN2CCCCC2)cc1 | -63.1% (active)
47 | Nc1nc(N)c2nc(-c3cccc(O)c3)c(-c3cccc(O)c3)nc2n1 | 10.4%
48 | CCC(C)C1NC(=O)C(CC(C)C)NC(=O)C(C)NC(=O)C(C(C)C)NC(=O)C(CCCCN)NC(=O)C(CC(C)C)NC(=O)C(C(C)C)NC(=O)[C@H](C)NC(=O)C(C(C)CC)NC(=O)C(CCCN=C(N)N)NC(=O)C(CCCCN)NC(=O)C(CCCN=C(N)N)NC(=O)C(CCCCN)NC(=O)C([C@H](C)CC)NC(=O)C(CCCCN)NC1=O (some centres undefined) | -4.06% (active)
49 | Cc1cccc(N2CCN(C3=C(Cl)C(=O)c4ncccc4C3=O)CC2)c1 | -66.6% (active)
50 | Nc1c(S(=O)(=O)O)cc2c3c(cccc13)C(=O)OC2=O | 85.9%

Row | SMILES | growth
51 | Oc1ccccc1-c1nc2c3ccccc3c3ccccc3c2o1 | 83%
52 | c1cc(C2=N[C@@H]3c4ccccc4C[C@@H]3O2)nc(C2=N[C@@H]3c4ccccc4C[C@@H]3O2)c1 | 95.8%
53 | Cn1cc(-c2cc3ncnc(Nc4ccc(CC(=O)Nc5cc(C(C)(C)C)nn5C)cc4)c3s2)cn1 | 33.8%
54 | Cc1cc2nc3c4cc(C=O)ccc4n(CCN(C)C)c3nc2cc1C | -5.88% (active)
55 | CCc1nnc(NC(=O)c2cc(-c3ccc(Cl)cc3Cl)oc2C)s1 | 94%
56 | O=[N+]([O-])C1C(c2ccccc2)C12c1ccccc1-c1ccccc12 (centres undefined) | -26% (active)
57 | Nc1nc(C(=O)N/N=C/c2ccc(F)cc2)nn1-c1ccc(S(N)(=O)=O)cc1 | 102%
58 | C[C@@H](O)[C@H]1C(=O)N2C(C(=O)O)=C(SCCN=CN)C[C@H]12 | -48.1% (active)
59 | CN(C)CCNC(=O)c1ccc(-c2nc3ccc4[nH]ncc4c3c3c2C2CCC3C2)cc1 (centres undefined) | 16.2%
60 | O=S1(=O)C=C(c2ccccc2)C(c2ccccc2)=C1 | -68.5% (active)
61 | O=C(Nc1ccncc1)C(=O)c1cn(S(=O)(=O)c2ccc(Br)cc2)c2ccccc12 | 6.9% (active)
62 | O=C1Nc2ccc(Br)cc2/C1=N\c1nnc(-c2ccc(Cl)cc2)o1 | 51.8%
63 | N#CCCN1C/C(=C/c2ccc(Cl)cc2)C(=O)/C(=C/c2ccc(Cl)cc2)C1 | -66.5% (active)
64 | CCn1c(SC)nnc1-c1cc2c([nH]c3ccccc32)c(-c2cccc(O)c2)n1 | -12.6% (active)
65 | Brc1cccc(-c2cc(-c3ccc4c(c3)OCCO4)[nH]n2)c1 | 2.79% [25 µM] (active)
66 | CNC(=O)NCC1OC(n2cnc3c(NC(=O)Nc4ccccc4)ncnc32)C(O[Si](C)(C)C(C)(C)C)C1O[Si](C)(C)C(C)(C)C (centres undefined) | 35.8%
67 | CC(=O)OCC1SC(OC(C)=O)C(NC(=O)/C=C/CCl)C(OC(C)=O)C1OC(C)=O (centres undefined) | 98.5%
68 | O=C(CCCCC(=O)N/N=C\c1ccccc1O)N/N=C\c1ccccc1O | 22.4%
69 | CCOP(=O)(OCC)OC[C@]12CC[C@@H](C)[C@H](C)C1C1=CC[C@@H]3[C@@]4(C)CCCNC(C)(C)[C@@H]4CC[C@@]3(C)[C@]1(C)CC2 (some centres undefined) | -51% (active)
70 | O=C(Oc1ccccc1)c1cc(O)c(O)c(O)c1 | 71.7%
71 | O=C(O)C(CCc1ccccc1)NCc1ccccc1 (centres undefined) | 108%
72 | CN1CCN(Cc2ccc(NC(=O)c3cncc(C#Cc4nc(N)nc5[nH]ncc45)c3)cc2C(F)(F)F)CC1 | 35.1%
73 | Clc1nc(Nc2ccccc2)nc(Nc2ccccc2)n1 | 57.3%
74 | CN(C)CCN(C)c1ccc2ncc(C#Cc3cncc(C(=O)Nc4ccc(CN5CCN(C)CC5)c(C(F)(F)F)c4)c3)n2n1 | 84.8%
